# From PubChem BioAssay (NCI)
# Compounds without any hit were thinned out: in the full panel of roughly 79,000, 15% have a hit. Values without a mark were called inactive. Activity calls are given as the source filed them. Rule as the data show it: active = growth inhibition above about 70%; inactive = the rest.
# Tests used:
# [1] = NCI Yeast Anticancer Drug Screen. Data for the rad50 strain (AID 155);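 also: 0% = growth of vehicle-only cultures of the same strain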; conditions: S. cerevisiae rad50 strain growth inhibition, hits give high values
# Method in brief: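 Genetically altered yeast (DNA repair pathway); compound treatment; growth inhibition vs vehicle ctrl.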
# [2] = NCI Yeast Anticancer Drug Screen. Data for the mec2-1 strain (AID 157); conditions: S. cerevisiae mec2-1 strain, hits give high values
# Method in brief: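 Using mec2-1 yeast: add compound, measure growth, express inhibition versus vehicle-treated cultures.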
# [3] = NCI Yeast Anticancer Drug Screen. Data for the sgs1 mgt1 strain (AID 161);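 also: 0% = growth of cultures given vehicle only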; conditions: S. cerevisiae sgs1 mgt1 strain, hits give high values
# Method in brief: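 Percent growth inhibition was derived by comparing compound-exposed mutant yeast with vehicle-exposed cultures. The strain carries alterations in DNA damage repair.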
# [4] = NCI Yeast Anticancer Drug Screen. Data for the cln2 rad14 strain (AID 165);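 also: 0% = growth equal to vehicle treated cultures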; conditions: S. cerevisiae cln2 rad14 strain, hits give high values
# Method in brief: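 Yeast strain cln2 rad14, bearing defects in cell cycle control and DNA repair, serves as the test system; values reflect growth inhibition compared with vehicle.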
# [5] = NCI Yeast Anticancer Drug Screen. Data for the bub3 strain (AID 167); conditions: S. cerevisiae bub3 mutant strain, hits give high values
# Method in brief: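 Yeast carrying a defined mutation is treated with each compound, and growth is compared with that of vehicle-exposed cells to give inhibition.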
# [6] = NCI Yeast Anticancer Drug Screen. Data for the mlh1 rad18 strain (AID 175); conditions: S. cerevisiae mlh1 rad18 strain growth inhibition, hits give high values
# Method in brief: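 Steps: expose repair-defective yeast to compound; measure growth; express inhibition against vehicle-treated controls.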
# [7] = at 5.0 µM (retest, dose inferred, filed as 0.5)
# [8] = at 50.0 µM (retest, dose inferred, filed as 5.0)
SMILES,"growth inhibition [1, 7]","growth inhibition [1, 8]",growth inhibition ([1]; at 50.0 µM),"growth inhibition [2, 7]","growth inhibition [2, 8]",growth inhibition ([2]; at 50.0 µM),"growth inhibition [3, 7]","growth inhibition [3, 8]",growth inhibition ([3]; at 50.0 µM),"growth inhibition [4, 7]","growth inhibition [4, 8]",growth inhibition ([4]; at 50.0 µM),"growth inhibition [5, 7]","growth inhibition [5, 8]",growth inhibition ([5]; at 50.0 µM),"growth inhibition [6, 7]","growth inhibition [6, 8]",growth inhibition ([6]; at 50.0 µM)
CCC(=O)NC1=CCC(C(C)(C)C)CC1 (centres undefined),2%,-4%,10.2%,1%,4%,-5.55%,1%,4%,-0.5%,4%,-4%,7.9%,9%,18%,42.5%,0%,-1%,-5.45%
CCOc1ccccc1/C=C1\NC(=O)N(/C=C2\C(=O)Oc3ccccc3C2=O)C1=O,6%,96% (active),93.7% (active),-13%,96% (active),94.2% (active),0%,85% (active),97.2% (active),6%,95% (active),88.5% (active),-4%,96% (active),94.7% (active),1%,89% (active),95.5% (active)
C=CCN1/C(=C/C=C\c2sc3ccccc3[n+]2CC=C)Sc2ccccc21,60%,98% (active),91.7% (active),80% (active),99% (active),93.6% (active),95% (active),99% (active),93.7% (active),93% (active),99% (active),93.5% (active),98% (active),99% (active),92.2% (active),90% (active),98% (active),91.8% (active)
O=c1ccc([N+](=O)[O-])c[nH]1.[Ag],98% (active),98% (active),99.5% (active),99% (active),99% (active),99.3% (active),99% (active),98% (active),99.1% (active),98% (active),100% (active),98.2% (active),98% (active),98% (active),98.3% (active),98% (active),97% (active),99% (active)
Cc1cc2ccc(N)nc2[nH]c1=O,-7%,-4%,25.6%,-2%,-3%,27.2%,-4%,0%,10.3%,-3%,-1%,85.4% (active),1%,5%,12.7%,-2%,1%,24.8%
N#Cc1c(Cl)nnc(-c2ccccc2)c1-c1ccccc1,6%,81% (active),89.3% (active),8%,84% (active),92.2% (active),-8%,83% (active),92.8% (active),-1%,66%,93.8% (active),1%,91% (active),93.5% (active),4%,91% (active),93.6% (active)
C=C1CC(C)(C)C(c2ccccc2)OC1=O (centres undefined),1%,60%,53%,7%,80% (active),31.7%,8%,98% (active),97.1% (active),-4%,25%,5.55%,-7%,80% (active),73.5% (active),13%,87% (active),77.8% (active)
Nc1c(-c2ccc(C3=NCCN3)cc2)[nH]c2cc(C3=NCCN3)ccc12,2%,89% (active),32.3%,1%,89% (active),-29%,14%,92% (active),69.9%,13%,83% (active),49.5%,22%,94% (active),74.1% (active),3%,90% (active),-46.2%
CCOC(=O)c1cnc2cc3cccccc3n2c1=O,4%,62%,71.7% (active),-1%,41%,42.5%,13%,65%,76.5% (active),-2%,44%,54.9%,-2%,67%,31.6%,-1%,86% (active),93.3% (active)
CC(C)(C)c1cc(Cl)c(O)c(Cc2cc(C(C)(C)C)cc(Cl)c2O)c1,5%,67%,67%,36%,78% (active),72.2% (active),-4%,84% (active),82.5% (active),14%,79% (active),82% (active),9%,76% (active),62.5%,52%,85% (active),70.5% (active)
CCS(=O)(=O)OC(C)CCl (centres undefined),-2%,-3%,-5.65%,1%,0%,-14.7%,0%,-1%,11.8%,-2%,2%,70.2% (active),-2%,-3%,-4.9%,-2%,-5%,49.5%
O=C1COCC(=O)OCCOCCSCCOCCO1,5%,11%,-4.6%,0%,5%,-1.2%,1%,1%,-7%,4%,41%,37.2%,-4%,4%,8.75%,8%,15%,7.75%
CCN(CC)CCSCCCNc1cc(C)nc2c1ccc1c2ccc2c(NCCCSCCN(CC)CC)cc(C)nc21,5%,92% (active),97.3% (active),3%,70% (active),97.4% (active),-2%,49%,97.8% (active),-3%,42%,72.5% (active),4%,67%,94.4% (active),8%,94% (active),95.8% (active)
